Drawing on PubChem BioAssay, this text covers composite z-score and z-score for five molecules.

Test [1] is described as follows: small molecules captured by biotinylated probe aFSTL3 – biochemical, small-molecule microarray, fluorescence 635/667, stem cell growth factor project, primary screen (AID 1064).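 Note: measures binding of the biotinylated anti-FSTL3 antibody to printed compounds.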 To be noted: higher = more signal.
The nature of test [2]: binders from COS7 lysate, DM2A8 probe, primary screen, torsin A project, cell lysate, small-molecule microarray, fluorescence 635/667 (AID 1065). The following applies: higher = more signal, COS7 lysate expressing mutant human TOR1A.
Test [3] is described as follows: small molecules captured by biotinylated probe aFGF2 – biochemical, small-molecule microarray, fluorescence 635/667, stem cell growth factor project, primary screen (AID 1067).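 Note: measures binding of biotinylated aFGF2 protein to printed compounds on slides; z-score merges feature fluorescence and signal-to-noise across triplicate slides.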 To be noted: higher = more signal.
A short description of test [4]: small molecules captured by biotinylated probe aFGF10 – biochemical, small-molecule microarray, fluorescence 635/667, stem cell growth factor project, primary screen (AID 1071).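 Note: score merges 667 nm spot intensity and signal to noise from triplicate slides.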 The following applies: higher = more signal.
Test [5] concerns the target Neurogenic locus notch homolog protein 2 (Homo sapiens) (UniProt Q04721). The test is described as follows: small molecules binding Notch2 protein – biochemical, small-molecule microarray, 635 nm fluorescence, stem cell growth factors, primary screen (AID 1073). To be noted: higher = more signal.
The target in test [6] is Pro-neuregulin-1, membrane-bound isoform (Homo sapiens) (UniProt Q02297). The test is described as follows: small molecules binding neuregulin-1 protein – biochemical, small-molecule microarray, fluorescence 635/667, psychiatric disease protein project, primary screen (AID 1075).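 Note: score combines 667 nm spot fluorescence with signal to noise.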 The following applies: NRG1 binding, 635 nm fluorescence, higher = more signal.
Test [7] deals with Neuregulin-1 EGF-like domain. The test is described as follows: small molecules binding NRG1 EGF domain – biochemical, small-molecule microarray, 635 nm fluorescence, primary screen (AID 1081).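 Note: binding of the protein to compounds printed on small-molecule microarray slides.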 To be noted: higher = more signal.
A short description of test [8]: FRG1 expression reporter modulators in myotubes – cell-based, C2C12 myotubes, firefly/Renilla luciferase, luminescence, FRG1 inhibition for FSHD, primary screen (AID 1084). The following applies: FRG1 promoter luciferase, higher = more signal, called active from +8 up or from −8 down.
A short description of test [9]: small molecules captured by biotinylated probe aFST – biochemical, small-molecule microarray, fluorescence 635/667, stem cell growth factor project, primary screen (AID 1086).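 Note: score merges 667 nm fluorescence with signal-to-noise of each printed compound spot.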 To be noted: higher = more signal.
A short description of test [10]: binders of probe aHhip on microarray, primary screen, stem cell growth factor project, biochemical, small-molecule microarray, fluorescence 635/667 (AID 1087).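 Note: score merges spot fluorescence at 667nm with spot signal to noise ratio.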 The following applies: higher = more signal.
The test system of test [11] is PRMT1 (protein arginine N-methyltransferase 1). Nature of the test: small molecules binding arginine methyltransferase PRMT1 – biochemical, small-molecule microarray, 635 nm fluorescence, primary screen (AID 1088).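 Note: binding of Prmt1 protein to compounds spotted on small-molecule microarray slides.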 To be noted: higher = more signal.
Test [12] is described as follows: growth effects on S. cerevisiae YJM789 – YJM789 clinical isolate, OD600, 24 h, basal, primary screen (AID 1089).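 Note: growth of clinical yeast isolate S. cerevisiae YJM 789 seeded 1000 cells per well; test concentration not given here.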 To be noted: higher = more signal, called active from +8 up or from −8 down.
A short description of test [13]: S. pombe growth modifiers, basal conditions – strain 972, OD600, 24 h, no modulator, primary screen (AID 1090).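 Note: basal condition with compound alone and no growth modifier present; test concentration not given here.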 To be noted: S. pombe 972 growth, higher = more signal, called active from +8 up or from −8 down.
A short description of test [14]: budding yeast growth modifiers under rapamycin – strain BY4716, OD600, 96 h, primary screen (AID 1091). Note: test concentration not given here. To be noted: S. cerevisiae BY4716 + rapamycin, higher = more signal, called active from +8 up or from −8 down.
Test [15] deals with Torsin-1A-interacting protein 2 (Homo sapiens) (UniProt Q8NFQ8). The test is described as follows: small molecules binding lysate-expressed LULL1 – cell lysate, human LULL1 lysate, 635/667 nm fluorescence, primary screen (AID 1092).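 Note: probe is lysate of COS7 cells overexpressing human LULL1; score merges per-feature 667 nm fluorescence with signal-to-noise.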 The following applies: small-molecule microarray, hLULL1 lysate binding, 635 nm fluorescence; higher = more signal.
Test [16] can be described thus: optical density change of DRC41 E. coli – strain DRC41, OD650, 24 h, E. coli filamentation project, primary screen (AID 1093).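 Note: MC1000 strain lacking acrAB efflux and sulA so SOS filamentation is blocked; test concentration not given here.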 To be noted: E. coli DRC41 growth, higher = more signal, called active from +8 up or from −8 down.
Test [17] can be described thus: probe aLefty2 binding to arrayed compounds – biochemical, biotinylated probe, 635/667 nm fluorescence, primary screen (AID 1094).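 Note: score merges spot fluorescence near 667 nm with spot signal-to-noise ratio.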 To be noted: small-molecule microarray, higher = more signal.
In test [18] the test system is Noggin (protein binding on small-molecule microarray). Nature of the test: small molecules binding Noggin protein – biochemical, 635/667 nm fluorescence, primary screen (AID 1095).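 Note: score merges 667 nm feature fluorescence with signal to noise over triplicate slides.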 The following applies: 635 nm fluorescence, higher = more signal.
Test [19] addresses Neurogenic locus notch homolog protein 3 (Homo sapiens) (UniProt Q9UM47). The test is described as follows: small molecules binding NOTCH3 protein – biochemical, 635/667 nm fluorescence, primary screen (AID 1096). The following applies: small-molecule microarray, 635 nm fluorescence, higher = more signal.
Test [20] in a line: probe aEGFR binding to arrayed compounds – biochemical, biotinylated probe, 635/667 nm fluorescence, primary screen (AID 1097).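 Note: probe is a biotinylated anti-EGFR antibody binding compounds printed on slides; score combines fluorescence near 667 nm and signal to noise of each spot.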 The following applies: small-molecule microarray, higher = more signal.

Each structure is given as a SMILES string. Activity calls are given as the source filed them.

Neurogenic locus notch homolog protein 2 (Homo sapiens), sequence (Q04721 whole entry, looked up, canonical isoform): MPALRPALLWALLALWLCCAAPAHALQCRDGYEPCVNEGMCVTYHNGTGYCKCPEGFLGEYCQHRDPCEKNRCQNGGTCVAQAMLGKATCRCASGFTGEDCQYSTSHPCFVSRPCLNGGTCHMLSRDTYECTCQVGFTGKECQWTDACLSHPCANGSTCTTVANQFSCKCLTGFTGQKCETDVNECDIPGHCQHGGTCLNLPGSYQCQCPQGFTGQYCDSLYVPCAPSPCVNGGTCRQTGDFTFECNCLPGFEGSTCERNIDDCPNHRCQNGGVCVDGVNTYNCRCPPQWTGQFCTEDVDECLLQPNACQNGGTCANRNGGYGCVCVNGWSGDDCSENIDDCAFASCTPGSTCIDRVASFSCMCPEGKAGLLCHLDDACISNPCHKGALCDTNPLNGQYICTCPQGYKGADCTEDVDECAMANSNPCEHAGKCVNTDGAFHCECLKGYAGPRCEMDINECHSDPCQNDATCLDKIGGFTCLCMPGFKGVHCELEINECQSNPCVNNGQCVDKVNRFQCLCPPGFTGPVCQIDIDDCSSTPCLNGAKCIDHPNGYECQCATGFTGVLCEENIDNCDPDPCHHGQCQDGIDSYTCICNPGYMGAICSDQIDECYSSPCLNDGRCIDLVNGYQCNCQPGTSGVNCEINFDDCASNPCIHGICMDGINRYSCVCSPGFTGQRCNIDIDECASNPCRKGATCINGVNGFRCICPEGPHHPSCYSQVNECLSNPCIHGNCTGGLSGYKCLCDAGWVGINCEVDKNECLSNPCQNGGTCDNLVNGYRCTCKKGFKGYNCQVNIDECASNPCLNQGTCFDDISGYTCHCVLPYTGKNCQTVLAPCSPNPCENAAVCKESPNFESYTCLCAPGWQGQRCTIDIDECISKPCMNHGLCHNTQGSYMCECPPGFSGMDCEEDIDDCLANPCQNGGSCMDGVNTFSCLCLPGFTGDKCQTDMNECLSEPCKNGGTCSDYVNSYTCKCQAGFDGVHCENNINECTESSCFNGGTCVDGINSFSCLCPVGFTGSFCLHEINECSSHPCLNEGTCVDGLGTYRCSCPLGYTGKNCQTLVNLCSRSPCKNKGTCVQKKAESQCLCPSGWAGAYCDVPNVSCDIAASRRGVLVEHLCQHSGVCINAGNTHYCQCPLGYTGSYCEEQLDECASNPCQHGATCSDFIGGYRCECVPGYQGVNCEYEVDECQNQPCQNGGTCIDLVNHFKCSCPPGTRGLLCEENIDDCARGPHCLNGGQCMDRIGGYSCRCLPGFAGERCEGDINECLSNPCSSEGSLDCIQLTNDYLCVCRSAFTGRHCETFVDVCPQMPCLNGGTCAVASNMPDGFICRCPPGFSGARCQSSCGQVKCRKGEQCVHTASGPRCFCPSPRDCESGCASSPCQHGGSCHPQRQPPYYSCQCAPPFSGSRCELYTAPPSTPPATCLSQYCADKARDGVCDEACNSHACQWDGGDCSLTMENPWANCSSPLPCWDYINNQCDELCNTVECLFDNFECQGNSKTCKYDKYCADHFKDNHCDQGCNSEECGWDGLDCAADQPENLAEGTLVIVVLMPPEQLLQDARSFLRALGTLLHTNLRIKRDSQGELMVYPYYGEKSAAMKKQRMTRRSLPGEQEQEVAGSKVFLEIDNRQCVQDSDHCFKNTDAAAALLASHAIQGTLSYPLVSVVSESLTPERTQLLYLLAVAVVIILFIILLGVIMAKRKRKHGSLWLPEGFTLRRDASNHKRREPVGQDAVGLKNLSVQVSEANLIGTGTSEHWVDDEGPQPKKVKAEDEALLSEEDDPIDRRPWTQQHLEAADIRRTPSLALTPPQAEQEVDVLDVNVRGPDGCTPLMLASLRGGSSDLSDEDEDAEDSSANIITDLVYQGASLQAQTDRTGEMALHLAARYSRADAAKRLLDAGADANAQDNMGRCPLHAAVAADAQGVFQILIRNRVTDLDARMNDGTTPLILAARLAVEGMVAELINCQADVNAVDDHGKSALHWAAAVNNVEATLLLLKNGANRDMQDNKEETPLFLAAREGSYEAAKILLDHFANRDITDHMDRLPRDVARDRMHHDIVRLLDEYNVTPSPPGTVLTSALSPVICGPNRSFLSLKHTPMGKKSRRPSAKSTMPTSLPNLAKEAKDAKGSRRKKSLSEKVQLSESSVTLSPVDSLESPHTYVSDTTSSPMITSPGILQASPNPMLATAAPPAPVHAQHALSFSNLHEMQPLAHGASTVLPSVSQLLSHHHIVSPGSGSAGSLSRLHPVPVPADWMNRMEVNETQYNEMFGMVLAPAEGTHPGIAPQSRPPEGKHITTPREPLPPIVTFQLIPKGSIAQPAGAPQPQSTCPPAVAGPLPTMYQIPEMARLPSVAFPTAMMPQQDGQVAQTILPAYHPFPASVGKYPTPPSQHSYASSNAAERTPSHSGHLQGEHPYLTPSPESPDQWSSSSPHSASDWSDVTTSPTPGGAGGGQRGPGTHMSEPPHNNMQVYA
Neurogenic locus notch homolog protein 3 (Homo sapiens), sequence (Q9UM47 whole entry, looked up): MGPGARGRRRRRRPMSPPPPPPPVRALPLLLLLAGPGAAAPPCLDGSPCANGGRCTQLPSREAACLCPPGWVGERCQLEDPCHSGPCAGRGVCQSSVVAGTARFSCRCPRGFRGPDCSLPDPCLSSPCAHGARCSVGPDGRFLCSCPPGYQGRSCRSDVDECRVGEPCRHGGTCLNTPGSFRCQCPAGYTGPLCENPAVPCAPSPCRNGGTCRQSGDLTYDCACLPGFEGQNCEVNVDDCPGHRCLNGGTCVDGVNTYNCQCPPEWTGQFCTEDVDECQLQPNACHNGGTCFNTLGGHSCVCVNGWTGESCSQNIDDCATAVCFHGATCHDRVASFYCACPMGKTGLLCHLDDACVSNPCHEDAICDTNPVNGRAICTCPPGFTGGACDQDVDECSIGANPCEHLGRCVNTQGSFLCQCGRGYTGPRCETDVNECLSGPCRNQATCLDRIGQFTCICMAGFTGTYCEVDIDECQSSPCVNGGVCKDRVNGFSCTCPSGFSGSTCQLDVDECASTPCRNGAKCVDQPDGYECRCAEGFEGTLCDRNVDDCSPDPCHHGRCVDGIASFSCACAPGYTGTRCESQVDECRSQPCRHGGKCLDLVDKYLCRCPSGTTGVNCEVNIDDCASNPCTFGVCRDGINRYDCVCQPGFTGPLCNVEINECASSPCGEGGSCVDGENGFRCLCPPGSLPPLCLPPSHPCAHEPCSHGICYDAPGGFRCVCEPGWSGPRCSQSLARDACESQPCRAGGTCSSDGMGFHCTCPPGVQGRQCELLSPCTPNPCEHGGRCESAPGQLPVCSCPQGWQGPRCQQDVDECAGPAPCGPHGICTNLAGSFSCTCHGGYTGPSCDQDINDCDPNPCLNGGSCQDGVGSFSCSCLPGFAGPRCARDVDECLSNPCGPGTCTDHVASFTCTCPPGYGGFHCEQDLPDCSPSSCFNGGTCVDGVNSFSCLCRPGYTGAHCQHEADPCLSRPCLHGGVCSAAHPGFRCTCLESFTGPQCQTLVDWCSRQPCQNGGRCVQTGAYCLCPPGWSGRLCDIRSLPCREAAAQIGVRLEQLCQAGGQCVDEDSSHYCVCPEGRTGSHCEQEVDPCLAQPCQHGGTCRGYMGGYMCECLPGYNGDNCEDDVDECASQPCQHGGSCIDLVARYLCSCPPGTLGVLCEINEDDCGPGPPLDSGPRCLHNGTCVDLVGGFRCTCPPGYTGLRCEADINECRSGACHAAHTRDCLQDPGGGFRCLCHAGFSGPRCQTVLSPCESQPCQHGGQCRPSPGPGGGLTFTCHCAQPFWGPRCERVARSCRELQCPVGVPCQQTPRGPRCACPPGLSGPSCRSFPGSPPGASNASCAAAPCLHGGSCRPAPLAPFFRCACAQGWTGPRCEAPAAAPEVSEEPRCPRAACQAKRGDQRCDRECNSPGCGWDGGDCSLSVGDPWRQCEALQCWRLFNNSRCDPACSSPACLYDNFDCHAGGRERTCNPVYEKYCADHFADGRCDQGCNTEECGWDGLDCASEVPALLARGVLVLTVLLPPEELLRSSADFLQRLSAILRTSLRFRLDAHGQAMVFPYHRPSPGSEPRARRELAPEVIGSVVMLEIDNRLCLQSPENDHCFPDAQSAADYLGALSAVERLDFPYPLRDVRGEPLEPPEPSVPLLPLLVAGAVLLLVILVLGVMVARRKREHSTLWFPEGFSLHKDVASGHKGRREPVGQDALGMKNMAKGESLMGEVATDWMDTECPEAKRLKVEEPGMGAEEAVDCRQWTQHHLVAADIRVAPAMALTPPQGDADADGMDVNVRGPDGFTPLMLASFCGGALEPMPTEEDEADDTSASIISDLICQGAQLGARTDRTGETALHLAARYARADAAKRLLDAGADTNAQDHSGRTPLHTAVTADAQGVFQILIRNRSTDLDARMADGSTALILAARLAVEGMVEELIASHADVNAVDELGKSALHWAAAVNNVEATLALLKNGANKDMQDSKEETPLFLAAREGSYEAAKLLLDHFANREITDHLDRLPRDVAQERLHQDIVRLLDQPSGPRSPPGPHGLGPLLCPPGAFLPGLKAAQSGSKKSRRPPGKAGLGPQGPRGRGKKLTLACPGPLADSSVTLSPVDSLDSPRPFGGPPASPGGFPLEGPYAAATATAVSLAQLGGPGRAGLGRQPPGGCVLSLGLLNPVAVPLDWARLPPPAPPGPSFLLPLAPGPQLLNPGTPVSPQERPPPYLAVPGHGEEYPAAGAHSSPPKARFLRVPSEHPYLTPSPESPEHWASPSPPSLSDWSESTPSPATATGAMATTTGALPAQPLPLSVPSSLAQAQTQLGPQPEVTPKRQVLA

For `Cc1ccc(F)cc1S(=O)(=O)N[C@@H]1CCN(Cc2ccc(CC(C)C)cc2)C1`, the composite z-score in test [1] is -0.433; in test [2] it was 0.172; in test [3], -0.214; in test [4] it was -0.613; in [5], -0.613; in test [6] it was -0.0721. The composite z-score in test [7] was -0.197; in [9], -0.493; in test [10], -0.249; in [11] it was 0.446; in [15], 1.59; in test [17] it was -0.192. Also, the composite z-score is -0.0204 in test [18], -0.734 in test [19] and -0.17 in test [20]. In addition, the z-score in test [8] is -1.06 (inactive); in test [12], -25.8 (active); in test [13] it was -21.4 (active); in test [14] it was -4.49 (inactive); in test [16], -19.5 (active).
In the case of `CO[C@@H]1COC(=O)CCC[C@@H](C)[C@H](OC)COC(=O)CCC[C@H]1C`, the composite z-score in test [1] is -0.298; in test [2], 0.743; in test [3], -0.0982; in [4], 0.219; in [5], 0.633; in [6], -0.63. In addition, the composite z-score in test [7] is 0.176; in [9] it was 0.561; in [10], 0.369; in test [11] it was 0.408; in [15] it was -0.431; in test [17], -0.234. Moreover, the composite z-score in [18] is 0.6; in [19], 0.636; in test [20] it was -0.0967. The z-score is 0.462 (inactive) in test [8]; 0.376 (inactive) in [12]; 0.852 (inactive) in [13]; 0.294 (inactive) in test [14]; -0.0526 (inactive) in [16].
For `CC(CCN1CCCCc2nc(C)c(C)cc21)=NOC(C)CN1CCCc2nc(C)c(C)cc21` (stereo not given), the composite z-score in test [1] turned out to be 0.0516; in test [2], 0.471; in [3] it was 0.196; in test [4] it was 0.943; in test [5] it was 1.52; in test [6], 1.35. The composite z-score was 1.06 in test [7]; 1.24 in [9]; 0.82 in test [10]; 1.52 in [11]; 2.91 in test [15]; 0.447 in [17]. Moreover, the composite z-score in test [18] worked out at 1.07; in [19], 1.04; in [20], 0.509. In addition, the z-score in [8] was 1.28 (inactive); in [12] it was -1.19 (inactive); in test [13] it was -1.06 (inactive); in test [14], -0.321 (inactive); in test [16], 0.162 (inactive).
As to `COC(=O)[C@@H]1CCCN1C(=O)[C@@H](C)CO`, the composite z-score is -0.527 in test [1]; 0.431 in [2]; -0.137 in test [3]; 0.467 in test [4]; 0.693 in [5]; 0.346 in test [6]. The composite z-score was 1.03 in [7]; 0.162 in test [9]; 0.154 in test [10]; 0.177 in [11]; 0.93 in test [15]; -0.152 in [17]. In addition, the figures for the composite z-score in test [18], in [19] and in [20] were 0.415, 0.753 and 0.0055, respectively. Further, the z-score in test [8] is 1.66 (inactive); in test [12], -1.12 (inactive); in [13] it was -0.988 (inactive); in [14], 0.258 (inactive); in test [16] it was -0.197 (inactive).
In the case of `CN1C(=O)[C@@]2(CCC(=O)OC(C)(C)C)N=C(c3ccc(OCCCO)cc3)O[C@H]2c2ccccc21`, the composite z-score in test [1] was -0.195; in test [2] it was 0.756; in test [3] it was -0.0948; in [4], 0.124; in test [5] it was 0.244; in test [6], 0.859. Besides, the composite z-score was 1.13 in test [7]; 0.183 in test [9]; -0.186 in test [10]; 1.54 in test [11]; 2.82 in [15]; 0.0112 in test [17]. The composite z-score is 0.747 in [18], 0.736 in [19] and -0.168 in test [20]. Moreover, the z-score was -0.105 (inactive) in [8]; -1.08 (inactive) in test [12]; -2.19 (inactive) in test [13]; 0.0793 (inactive) in test [14]; 1.43 (inactive) in test [16].
